Data: the supplement of paper PMC11634586
Where a name gives a salt, the structure may show the parent alone. Unmarked numbers belong to inactive results.

Tested on: NCI-H1688
Assay: inhibition of cell viability relative to untreated control (fraction); higher = stronger growth inhibition, active = 0.5 or more
Conditions: 30 µM; 24 h
Summary of the method: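 Compounds from a natural compound library (TargetMol) were tested at 30 µM on NCI-H1688 small cell lung cancer cells for 24 h at 37°C under 5% CO2. Cell Counting Kit-8 absorbance at 450 nm, read in triplicate, gave the viability. The values express inhibition of cell viability as a fraction relative to untreated cells.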

Row | SMILES | inhibition of cell viability
1 | CC(=O)OCC(=O)[C@@]1(O)CC[C@H]2[C@@H]3CCC4=CC(=O)CC[C@]4(C)[C@H]3C(=O)C[C@@]21C [Cortisone acetate] | -0.148
2 | CC(=O)OC1CC2CCC1(C)C2(C)C (stereo not drawn) [Bornyl acetate] | -0.214
3 | COc1cc(O)c2c(c1)C(=O)c1cc(C)cc(O)c1C2=O [Rheochrysidin] | 0.0809
4 | Cc1c(C)c2c(c(C)c1O)CC[C@@](C)(CCC[C@H](C)CCC[C@H](C)CCCC(C)C)O2 [Vitamin E] | -0.243
5 | OC[C@H]1O[C@H](O)[C@H](O)[C@@H](O)[C@H]1O [Alpha-D-galactose] | 0.0334
6 | C[n+]1cc2c3c(ccc2c2ccc4cc5c(cc4c21)OCO5)OCO3 [Sanguinarine chloride] | 0.982 (active)
7 | CC12CCC(CC1=O)C2(C)C (stereo not drawn) [Camphor] | -0.239
8 | Cc1cccc2c3c(ccc12)C1=C(C(=O)C3=O)[C@@H](C)CO1 [Dihydrotanshinone I] | 0.992 (active)
9 | O=c1[nH]cnc2c1ncn2[C@H]1C[C@H](O)[C@@H](CO)O1 [2'-Deoxyinosine] | -0.00407
10 | C/C=C\c1ccc(OC)cc1 [cis-Anethol] | -0.182
11 | NC(N)=O | -0.0194
12 | C[N+]1(C)CCCC1C(=O)O (stereo not drawn) | 0.205
13 | NCCc1ccc(O)c(O)c1 [Dopamine hydrochloride] | 0.0465
14 | O=c1c2ccccc2nc2n1CCc1c-2[nH]c2ccccc12 [Rutaecarpine] | -0.128
15 | CC[C@]1(O)C[C@H]2CN(CCc3c([nH]c4ccccc34)[C@@](C(=O)OC)(c3cc4c(cc3OC)N(C=O)[C@H]3[C@@](O)(C(=O)OC)[C@H](OC(C)=O)[C@]5(CC)C=CCN6CC[C@]43[C@@H]65)C2)C1 [Vincristine sulfate] | 0.847 (active)
16 | O=C(O)C=CC=Cc1ccccc1 [5-Phenyl-2,4-pentadienoic acid] | -0.102
17 | COc1cc2c(c(OC)c1OC)-c1c(cc3c(c1OC)OCO3)CC(C)C(C)C2 (stereo not drawn) [Schizandrin B] | -0.0395
18 | CC(C)CCC[C@@H](C)[C@H]1CC[C@H]2[C@@H]3CC=C4C[C@@H](O)CC[C@]4(C)[C@H]3CC[C@]12C [Cholesterol] | -0.0392
19 | O=c1c2cc(O)c(O)cc2oc2cc(O)c([C@@H]3O[C@H](CO)[C@@H](O)[C@H](O)[C@H]3O)c(O)c12 [Mangiferin] | -0.186

Row | SMILES | inhibition of cell viability
20 | COc1cc(O)cc(OC)c1OC [3,4,5-Trimethoxyphenol] | 0.0652
21 | Cc1ccc(C(C)C)cc2c(C)ccc1-2 [Guaiazulene] | 0.0813
22 | C[C@H](CCC(=O)O)[C@H]1CC[C@H]2[C@@H]3C(=O)C[C@@H]4CC(=O)CC[C@]4(C)[C@H]3CC(=O)[C@]12C [Dehydrocholic acid] | -0.142
23 | C[N+](C)(C)CC(O)CC(=O)[O-] (stereo not drawn) [L(-)-Carnitine] | 0.123
24 | Oc1cc(O)c2c(c1)OC(c1ccc(O)c(O)c1)C(OC1(c3ccc(O)c(O)c3)Oc3cc(O)cc(O)c3C(O)C1O)C2 (stereo not drawn) [Proanthocyanidins] | -0.126
25 | C[C@@H]1O[C@@H](O[C@H]2[C@H](Oc3cc(O)c4c(c3)O[C@H](c3ccc(O)cc3)CC4=O)O[C@H](CO)[C@@H](O)[C@@H]2O)[C@H](O)[C@H](O)[C@H]1O [Naringin] | 0.06
26 | C=C[C@](C)(O)CC[C@@H]1[C@@]2(C)CCCC(C)(C)[C@@H]2CC[C@@]1(C)O [Sclareol] | 0.318
27 | Oc1cc(O)c2c(c1)O[C@H](c1cc(O)c(O)c(O)c1)[C@H](O)C2 [Epigallocatechin] | -0.059
28 | COc1cc2c(c(OC)c1OC)-c1c(cc(OC)c(OC)c1OC)CC(C)C(C)C2 (stereo not drawn) [Schizandrin A] | -0.0474
29 | Oc1cc(O)c2c(c1)O[C@H](c1ccc(O)c(O)c1)[C@H](O)C2 [Epicatechin] | 0.0727
30 | O=c1cc(-c2ccccc2)oc2c(O)c(O)ccc12 [7,8-Dihydroxyflavone] | 0.694 (active)
31 | CCCCCCCCCCCCCCCC(=O)O [Palmitic acid] | 0.0796
32 | CN[C@@H]1[C@H](O[C@H]2[C@H](O[C@H]3[C@H](O)[C@@H](O)[C@H](N=C(N)N)[C@@H](O)[C@@H]3N=C(N)N)O[C@@H](C)[C@]2(O)C=O)O[C@@H](CO)[C@H](O)[C@H]1O [Streptomycin sulfate] | -0.138
33 | COc1ccc(C[C@H]2COC(=O)[C@@H]2Cc2ccc(O[C@@H]3O[C@H](CO)[C@@H](O)[C@H](O)[C@H]3O)c(OC)c2)cc1OC [Arctiin] | 0.0918
34 | O=C1CCC[C@@H]2[C@H]3CCC[N+]4([O-])CCC[C@@H](CN12)[C@@H]34 (stereo partly drawn) [Oxymatrine] | 0.0776
35 | NC(=O)CC[C@H](N)C(=O)O [L-Glutamine] | -0.0181
36 | COc1ccc2cc1Oc1ccc(cc1)C[C@H]1c3cc(c(OC)cc3CCN1C)Oc1c(O)c(OC)cc3c1[C@H](C2)N(C)CC3 [(+)-Fangchinoline] | 0.984 (active)
37 | NC[C@@H]1O[C@H](O[C@H]2[C@@H](O)[C@H](O[C@@H]3[C@@H](O)[C@H](N)C[C@H](N)[C@H]3O[C@H]3O[C@H](CO)[C@@H](O)[C@H](O)[C@H]3N)O[C@@H]2CO)[C@H](N)[C@@H](O)[C@@H]1O [Paromomycin Sulfate] | -0.0298
38 | CCOC(=O)C1=C[C@]2(CC)CCCN3CCc4c(n1c1ccccc41)[C@@H]32 [Vinpocetine] | -0.174
